Source: PubChem BioAssay (NCATS)
Records with an inconclusive call do not appear. Where a call stands in place of a potency, no number is given. Calls of active or inactive are those of the source. Calls come from the whole dose curve; as a rule, active = well fitted inhibition curve with a large enough effect; inconclusive = small, poorly fitted or top-dose-only effect; inactive = flat fitted curve, though single readings scatter. Where a SMILES comes first, the peptide text is derived from it. [ ]: non-standard residue; d: D form. pGlu = O=C1CC[C@@H](C(=O)O)N1; Thz = O=C(O)[C@@H]1CSCN1

System: CP315
Assay: qHTS profiling for inhibitors of Plasmodium falciparum proliferation (AID 504749); note: nearly all actives have a fitted effect of over 60% in size
Conditions: P. falciparum in erythrocytes, SYBR Green DNA, 72 h; series mostly up to 28.7 µM
How it was run: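 Readout was DNA-dye fluorescence from lysed cultures, ex 485/em 535 nm. Parasitized red cells had grown 72 h with compound; data scaled between 0.29 uM artemisinin and DMSO wells and corrected using vehicle-only plates.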
Potency is the fitted concentration of half-maximal effect.

Structure (SMILES)	Potency
O=C1CC[C@@H](C(=O)N2CSC[C@H]2C(=O)O)N1 ([pGlu]-[Thz]-OH)	inactive
Cc1c(Nc2ncccc2C(=O)O)cccc1C(F)(F)F	inactive
O=C(O)c1ccccc1Nc1cccc(C(F)(F)F)c1	inactive
CC(C(=O)O)c1ccc2c(c1)[nH]c1ccc(Cl)cc12 (centres undefined)	inactive
CC1(C)C[C@@H]1C(=O)N/C(=C\CCCCSC[C@H](N)C(=O)O)C(=O)O	inactive
Cc1cc(O)c2ccccc2c1O	inactive
Nc1ccc(C(=O)O)c(O)c1	inactive
C=C(Nc1ccc(OCC)cc1)Nc1ccc(OCC)cc1	inactive
CCCCC[C@H](O)/C=C/[C@@H]1[C@@H](C/C=C\CCCC(=O)O)[C@@H](O)C[C@H]1O	inactive
[O-][n+]1ccccc1SSc1cccc[n+]1[O-]	1.69 µM (active)
CCCCCCCCCCCCCCCC(=O)OC(C)C	inactive
Clc1ccccc1-c1nc(-c2ccncc2)no1	inactive
CN1[C@@H]2CC[C@H]1CC(OC(=O)C(CO)c1ccccc1)C2 (some centres undefined)	inactive
COc1ccc(-c2cc(=S)ss2)cc1	inactive
O=C(O)[C@H](CC(=O)N1C[C@H]2CCCC[C@H]2C1)Cc1ccccc1	inactive
Cc1ccccc1CNc1ncnc2c1ncn2C1OC(CO)C(O)C1O (centres undefined)	inactive
C#C[C@]1(O)CC[C@H]2[C@@H]3CCc4cc(O)ccc4[C@H]3CC[C@@]21C	inactive

Structure (SMILES)	Potency
COc1cc(/C=C/C(=O)N2CCN(CC(=O)N3CCCC3)CC2)cc(OC)c1OC	inactive
Cc1ccc(O)c(-n2nc3ccccc3n2)c1	inactive
O=C(O)COc1ccc(C(=O)c2cccs2)c(Cl)c1Cl	inactive
Cc1ccc(C(=O)c2ccc(CC(=O)O)n2C)cc1	inactive
CCCOC(=O)c1ccc(O)cc1	inactive
C=CC(N)CCC(=O)O (centres undefined)	inactive
C=CCCCCCCCCC(=O)O	inactive
COc1ccc(/C=C/C(=O)Nc2ccccc2C(=O)O)cc1OC	inactive
O=C(OCc1ccccc1)c1ccccc1	inactive
c1ccc2sc(SN3CCOCC3)nc2c1	inactive
CCCCCCCCCCCCCCCCCC(=O)O	inactive
COc1cc2c3cc1Oc1cc(ccc1O)C[C@@H]1c4c(cc(OC)c(O)c4Oc4ccc(cc4)C[C@@H]3N(C)CC2)CC[N+]1(C)C	inactive
O=C(Nc1ccc(C(=O)O)c(O)c1)c1ccccc1	inactive
C=CCN1C(=O)C(CC(C)C)NC1=S (centres undefined)	inactive
CC1(C)S[C@@H]2[C@H](NC(=O)[C@H](NC(=O)N3CCN(S(C)(=O)=O)C3=O)c3ccccc3)C(=O)N2[C@H]1C(=O)O	inactive
O=C(O)Cc1ccc(-c2ccccc2)cc1	inactive
CCOC(=O)c1ccccc1O	inactive
